HCV inhibitor: inhibitors of hepatitis C virus infection | Huh7.5.1 HCVcc-Cre infection, luciferase reporter, 44 h | 340,000 compounds, 3.4% hits | AID 651820 | Potency, µM (series often up to 41.8 µM), actives largely listed as inhibitors; active = well fitted inhibition curve with a large enough effect; inconclusive = small, poorly fitted or top-dose-only effect, or another doubt; inactive = no such curve, though single readings can be large or run the other way
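HCVcc-Cre virus at an moi near 0.5 was added right after compound to cells cultured 4 h from seeding (1,000 cells/well). Luciferase activity was determined 44 h later, 15 min after substrate addition at RT.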
VACV mCherry inh: inhibitors of vaccinia virus infection (mCherry reporter signal) | Potency, µM (titrated, usually from 36.5 µM), hits mostly inhibitors | Vaccinia virus mCherry reporter infection, fluorescence | 310,000 compounds, 0.63% hits | AID 720579; calls by dose curve; tested in A549 cells; note: nearly all actives have a fitted effect of over 35% in size
Vaccinia Venus: vaccinia inhibition (Venus reporter); Vaccinia virus Venus reporter expression, fluorescence; Potency, µM (top dose mostly 36.5 µM), most hits filed as inhibitors; 330,000 compounds, 0.46% hits; calls by dose curve; tested in A549 cells; note: nearly all actives have a fitted effect of over 30% in size
HCMV antiviral: blocks human cytomegalovirus replication | AID 1259415 | HFF cells, HCMV-luciferase reporter, 72 h; stronger effect = lower value | activity change, negative = inhibition, % at 57.5 µM | 410,000 compounds, 4.5% hits; in the data active = activity change below about -60%; inconclusive = no clear call, values can overlap the other calls; inactive = above about -39%
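Screen run at 2 compound doses on HFFs infected with reporter HCMV, MOI 1 PFU/cell. Luciferase activity from cell lysates at 72 h post infection gave inhibition relative to buffer-only and Salinomycin wells.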
FMDV antiviral: foot and mouth disease virus antiviral activity; 410,000 compounds, 1.2% hits; FMDV antiviral cell-based qHTS; Potency, µM (top dose mostly 57.9 µM), hits mostly inhibitors; AID 1159524; calls by dose curve; tested in HEK293T cells; note: read-out not given here; nearly all actives have a fitted effect of over 45% in size
Hits are given with their value; - = inactive; ? = inconclusive; . = no result shown; ! = repeats disagree; [ ] = remark or other dose. A selection: hits, their analogues and other compounds. The true share with any hit is near 7.3%.

SMILES	HCV inhibitor	VACV mCherry inh	Vaccinia Venus	HCMV antiviral	FMDV antiviral
CCOc1cc(-c2ccc3c(c2)OCO3)cc(=[O+]CC)c2c(C)oc(C)c12	.	-	-	.	.
CCOc1ccccc1NC(=O)C1CCN(S(=O)(=O)c2ccc3c(c2)CCCN3C(C)=O)CC1	.	-	-	-	-
C=CCNC(=S)Nc1ccccc1	-	-	-	-	.
CCCCN(C)CCNC(=O)c1ccc(Cn2c(=O)[nH]c3cc(OC)c(OC)cc3c2=O)cc1	.	?	-	-	-
CCOC(=O)C(NCc1ccccc1)(NC(=O)c1ccccc1)C(F)(F)F (stereo unspecified)	-	-	-	-	-
CN1c2ccccc2C(C)(C)C12CC(c1cccc(S(=O)(=O)N3CCCC3)c1)=NO2 (stereo unspecified)	?	-	-	-71.8	-
COc1ccc(-c2noc(CCC(=O)N3CCN(c4ccc(C(F)(F)F)cc4)CC3)n2)cc1	-	-	-	-	-
O=C(c1ccc(S(=O)(=O)N2CCCCCC2)cc1)N1CCN(Cc2ccccc2)CC1	?	.	.	-	?
CCN(CC)C(=O)Cn1ncc2c([nH]c3ccc(C)cc32)c1=O	.	-	-	-	-
CC1CCN(CCOCCOc2ccccc2-c2ccccc2)CC1	?	-	-	?	-
Cc1ccc2nc(/C(C#N)=C/c3cccc(Br)c3)[nH]c2c1	.	-	-	?	-
CCCc1nn2cc(-c3ccc(C)c(C)c3)nc2s1	.	-	-	-62.0	-
CC1=C(C(=O)Nc2ccc(C)cc2C)C(c2ccc(O)cc2)n2nnnc2N1 (stereo unspecified)	.	-	-	-	-
O=C(NCCCN1CCCCCC1)c1ccc2c(Cl)c3c(nc2c1)CCCC3	0.63µM	-	?	?	-
CCOC(=O)C1CCN(C(=O)c2ccccc2)c2scc(-c3ccccc3)c2C1=O (stereo unspecified)	.	-	-	?	32µM
CCCOc1ccc(C(=O)Nc2ccc(-c3cc4ccccc4oc3=O)c(C)c2)cc1	.	?	-	?	?
O=C(NCC(c1cccs1)N1CCOCC1)c1cc(-c2ccc(F)cc2)nc2ccccc12 (stereo unspecified)	7.1µM	-	-	-	-
OCCCNCc1cc2ccc(F)cc2nc1N1CCN(c2cccc(Cl)c2)CC1	.	?	-	.	-
O=C(NC(=S)Nc1cccc(S(=O)(=O)NC2=NCCC2)c1)c1cc(-c2ccco2)nc2ccccc12	-	?	-	-81	-
COC(=O)c1c(NC(=O)Cc2cccs2)sc(C)c1C	11µM	.	.	-	-
Cc1cc(Cl)c2oc(C(=O)N3CCOCC3)c(C)c2c1	.	-	-	-	-
O=C(NCc1ccc2[nH]c3c(c2c1)CCCC3)c1ccc(S(=O)(=O)N2CCCCC2)cc1	?	-	-	-78	?
O=C(/C=C/c1ccc(Cl)cc1)c1ccc([N+](=O)[O-])o1	-[8.37 µM]	8.9µM	10µM	-78	?
CCN(CC)C(=O)CSc1nc2cc3c(cc2c(=O)n1Cc1ccc(C(=O)NCCc2ccc(OC)c(OC)c2)cc1)OCO3	.	-	-	-83	-
CCOc1ccc(CC2NCCc3cc(OCC)c(OCC)cc32)cc1OCC (stereo unspecified)	6.3µM	.	.	-	?
SMILES	HCV inhibitor	VACV mCherry inh	Vaccinia Venus	HCMV antiviral	FMDV antiviral
Cc1ccc(-c2nc3cc(Br)cnc3nc2-c2ccc(C)cc2)cc1	13µM	-	-	-	?
COc1ccc(CN(CCC#N)CCC2(c3ccccc3)CC(C)N(C)CC2C)cc1OC (stereo unspecified)	-	-[7.34 µM]	-[7.34 µM]	-	-
CCOc1ccc(CCNC(=O)CCc2cn(Cc3ccc(C)cc3)c3ccccc23)cc1	.	-	-	-	-
CCCCN1C(=O)N(c2ccc(Br)cc2)C(=O)C1c1nnnn1-c1c(C)cccc1Cl (stereo unspecified)	.	.	.	-	.
CCOC(=O)c1c(NC(C)=O)sc2c(OCC(O)CNC(C)(C)C)c(Br)ccc12 (stereo unspecified)	4.5µM	.	.	-85	-
CCc1ccc(C2CC(=O)N(c3cccc(C(F)(F)F)c3)C3=C2C(=O)OC3)cc1 (stereo unspecified)	.	-	-	-	-
Cc1cc(NC(=O)CN2C(=O)CC(c3ccco3)Sc3ccccc32)no1 (stereo unspecified)	35.5µM	-	-	.	-
CCOc1ccc(C(=O)NCc2ccc3c(c2)CCN3C(=O)c2ccc(C)cc2)cc1OCC	.	-	-	-	-
CCCN(CCC)C(=O)c1c[nH]c2ccc(S(=O)(=O)N(C)c3ccc(Cl)cc3)cc2c1=O	.	-	-	-	-
CCOc1ccc(S(=O)(=O)Nc2cccc(C(=O)N3CCN(c4ccccn4)CC3)c2)cc1	.	?	-	-62	-
CN1CC2(Cc3cc([N+](=O)[O-])ccc31)C(=O)OC(C)(C)OC2=O	.	-	-	.	.
CCN(C[C@H]1N[C@@](CC)(C(=O)OC)[C@H]2C(=O)N(Cc3ccccc3)C(=O)[C@@H]12)C(=O)NC(C)C	6.3µM	-	-	-	-
COc1ccc(OC)c(C2CC(=O)Nc3c2c(=O)n(C)c2ncnn32)c1 (stereo unspecified)	.	-	-	-	-
COc1cc(NC(=O)CSc2nc3[nH]ncc3c(=O)n2-c2ccccc2)cc(OC)c1OC	.	-	?	-	-
CCCOC(=O)c1ccc(-[n+]2c(-c3ccccc3)cc(-c3ccccc3)cc2-c2ccccc2)cc1	?	-	?	-98	14µM
Cc1nn(-c2ccccc2)c(Cl)c1CN(C(=O)CCl)c1ccc(Cl)cc1	10µM	-	-	-99	-
Cc1ccc(S(=O)(=O)N(CCCN2CCCC2=O)Cc2cc3c(C)ccc(C)c3[nH]c2=O)cc1	-	.	.	-64	-
COc1ccc(C(=O)OCc2cc(=O)n3nc(C4CC4)sc3n2)cc1OC	.	-	-	-	-
COc1cc2c(cc1OC)C(Cc1ccc(O)cc1)NCC2 (stereo unspecified)	-	-	-	-79	-
C[C@]12C(=O)N(c3cccc(F)c3)C(=O)N1[C@@H]1c3ccccc3OC[C@@H]1[C@H]2c1ccccc1	?	?	-	-86	-
OCCNCc1ccc(OCc2ccc(Cl)cc2Cl)cc1	?	-	-	?	-
Cc1ccc(C(=O)NCC(=O)OCC(=O)c2cccc3ccccc23)cc1	.	-	-	.	.
CCc1ccc(-c2cn3nc(C)c(C)nc3n2)cc1	-	.	.	-86.9	-
Cc1ccc(NC(=S)Nc2cccnc2)c(S(=O)(=O)N2CCCCC2)c1	11.2µM	-	-	-74.6	-
Cc1ccc(NC(=O)CSc2ncc3c(n2)-c2ccccc2N(C)S3(=O)=O)c(Cl)c1	.	?	-	-	-
SMILES	HCV inhibitor	VACV mCherry inh	Vaccinia Venus	HCMV antiviral	FMDV antiviral
O=C(CN1CCN(c2ccc(O)cc2)CC1)Nc1cc(S(=O)(=O)N2CCCCC2)ccc1Cl	10µM	-	-	-74	-
O=C(O)CCc1ccc(-c2ccc(F)cc2)n1CC(=O)O	-	.	-	-	-
CC(C)(C)c1ccc(S(=O)(=O)N2CCC(c3ccncc3)CC2)cc1	.	?	-	-83	?
CSc1nc2ccccc2nc1N(C)S(=O)(=O)c1ccc(C)cc1	-	-	-	-66.1	-
CCC(C)NC(=O)CSc1nc2cc3c(cc2c(=O)n1Cc1ccco1)OCO3 (stereo unspecified)	-	-	-	-	-
CC(=O)Nc1ccc(NC(=O)c2ccc(CN3CCc4ccccc4C3)cc2)cc1	-	-	-	-	-
CCOC(=O)N(C)[C@H]1C[C@H]2c3cc(-c4ccccc4C)ccc3CCN2C[C@H]1[C@H](C)O	.	.	.	-89.1	.
COc1ccc(S(=O)(=O)N2CCN(c3ccc(F)cc3)CC2)cc1C(=O)N1CCCC1	?	-	-	-	-
CCC(=O)N1CCN(c2ccc(NC(=O)COc3ccccc3Cl)cc2)CC1	11.2µM	.	.	?	31.6µM
COc1ccc(CCNc2nc3c(c(=O)n(C)c(=O)n3C)n2Cc2ccc(F)cc2)cc1OC	.	?	-	-90	16µM

Source: PubChem BioAssay
